Reference: the supplement of paper PMC12669032
“And” between values parts separate entries of the source, which are not always exact repeats. Equal entries are not always repeated. Unmarked numbers belong to inactive results.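 Rule for the calls: active = AUC reduced over 20% with Padj below 0.05 in at least 2 of 3 replicates; inactive = otherwise.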

Legend:
[1] = tested on: Roseburia intestinalis; assay: growth AUC relative to DMSO control (median of replicates) (fraction); higher = more growth (less inhibition), active = hit call of the paper; settings: 20 µM; 24 h
Outline: (§1)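 Gut bacterial monocultures were grown anaerobically at 37 °C in mGAM, starting at OD600 0.05, with 20 µM compound (1% DMSO) in round-bottom 96-well plates under pierced gas-permeable seals. OD600 was read hourly for 24 h. Area under the growth curve (minimum OD set to 0) was normalised to the plate median of DMSO controls, or to row and column medians on the industrial chemical plate. The value is the median of three biological replicates grown on separate days.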

[2] = tested on: Streptococcus salivarius; assay: as above; settings: 20 µM; 24 h
Outline: as §1

Row | SMILES | growth AUC [1] | growth AUC [2]
1 | O=[N+]([O-])c1ccc(Oc2ccc(C(F)(F)F)cc2[N+](=O)[O-])cc1 | 0.928 | 0.985
2 | CCCN(CCC)c1c([N+](=O)[O-])cc(S(C)(=O)=O)cc1[N+](=O)[O-] | 0.894 | 0.966
3 | CNC(=O)Oc1cccc2c1OC(C)(C)C2 | 0.992 | 1.03
4 | c1coc(-c2nc3ccccc3[nH]2)c1 | 1.04 | 0.984
5 | ClC1=C(Cl)[C@]2(Cl)[C@@H]3[C@H]4C[C@H]([C@@H]5O[C@H]45)[C@@H]3[C@@]1(Cl)C2(Cl)Cl | 0.909 | 0.963
6 | CC[C@H]1CCCC(O[C@H]2CC[C@H](N(C)C)[C@@H](C)O2)[C@@H](C)C(=O)C2=C[C@@H]3[C@@H](C=C(C)[C@@H]4C[C@@H](O[C@@H]5O[C@@H](C)[C@H](OC)[C@@H](OC)[C@H]5OC)C[C@@H]34)[C@@H]2CC(=O)O1.CC[C@H]1CCCC(O[C@H]2CC[C@H](N(C)C)[C@@H](C)O2)[C@@H](C)C(=O)C2=C[C@@H]3[C@@H](C=C[C@@H]4C[C@@H](O[C@@H]5O[C@@H](C)[C@H](OC)[C@@H](OC)[C@H]5OC)C[C@@H]34)[C@@H]2CC(=O)O1 (some centres not stated) | 1.03 | 0.972
7 | Cc1cc(Cl)ccc1N=CN(C)C.Cl | 0.994 | 0.99
8 | COc1ccc(-c2ccccc2)cc1NNC(=O)OC(C)C | 1.03 | 1.02
9 | CCNc1nc(NCC)nc(SC)n1 | 1.08 | 0.978
10 | ClC1=C(Cl)C2(Cl)[C@H]3[C@@H]4O[C@@H]4[C@H](Cl)[C@H]3C1(Cl)C2(Cl)Cl (single isomer, unassigned; isomer b) | 0.894 | 0.961
11 | CO/N=C(/C(=O)OC)c1ccccc1COc1ccccc1C | 0.97 | 0.97
12 | O=[N+]([O-])c1ccc(O)c([N+](=O)[O-])c1 | 0.912 | 0.992
13 | Nc1c([N+](=O)[O-])ccc(Oc2ccccc2)c1Cl | 0.988 | 0.929
14 | C/C(=N\NC(=O)Nc1cc(F)cc(F)c1)c1ncccc1C(=O)[O-].[Na+] | 1.06 | 0.988
15 | CCS(=O)(=O)Oc1ccc2c(c1)C(C)(C)CO2 | 1.04 | 1.03
16 | N#CN=C1SCCN1Cc1ccc(Cl)nc1 | 1.01 | 1.01
17 | COP(=S)(OC)Oc1c(Cl)cc(C)cc1Cl | 0.912 | 0.972
18 | COC(=O)COc1ccc(Cl)cc1Cl | 0.943 | 0.937
19 | CC(C)(C)C(=O)C(Oc1ccc(Cl)cc1)n1cncn1 (configuration not stated) | 1.03 | 1.01
20 | COP(=O)(OC)O/C(C)=C/C(=O)N(C)C | 0.988 | 0.984
21 | COC(=O)c1ccccc1CS(=O)(=O)NC(=O)Nc1nc(OC)cc(OC)n1 | 0.964 | 1.01
22 | c1ccc2c(c1)-c1cccc3cccc-2c13 | 0.956 | 0.972
23 | O=C(O)C(Cl)Cl | 1.02 | 1.02
24 | CC(=NC#N)N(C)Cc1ccc(Cl)nc1 | 0.956 and 1.02 | 1.05 and 1.06

Row | SMILES | growth AUC [1] | growth AUC [2]
25 | CCN(CC)c1c([N+](=O)[O-])cc(C(F)(F)F)c(N)c1[N+](=O)[O-] | 0.984 | 1.03
26 | CC(C)(C)C(O)C(Cc1ccc(Cl)cc1Cl)n1cncn1 (mixture of isomers) | 0.918 | 0.974
27 | CN/C(=N\[N+](=O)[O-])NCc1cnc(Cl)s1 | 1.05 | 1
28 | CCOP(=S)(OCC)SCS(=O)CC (configuration not stated) | 0.995 | 0.976
29 | COP(=S)(OC)Oc1ccc(S(C)(=O)=O)c(C)c1 | 0.985 | 0.972
30 | O=c1oc2ccccc2c(O)c1C1CC(c2ccc(-c3ccccc3)cc2)Cc2ccccc21 (configuration not stated) | 0.711 (active) | 0.709 (active)
31 | COP(=O)(OC)Oc1ccc(SC)c(C)c1 | 1.02 | 1
32 | Cc1ccc(N=CN(C)C=Nc2ccc(C)cc2C)c(C)c1 | 0.983 | 0.967
33 | CCOP(=O)(OCC)OCC | 1.07 | 0.994
34 | Clc1ccc(Cl)c(Cl)c1 | 0.989 | 1.01
35 | CNC(=O)ON=C(CSC)C(C)(C)C | 1.02 | 1.02
36 | O=S(=O)(c1ccc(Cl)cc1)c1cc(Cl)c(Cl)cc1Cl | 0.989 | 0.999
37 | COP(=O)(OC)OC1=C(Cl)C2C=CCC12 (configuration not stated) | 1.04 | 1.03
38 | CC1(C)C(C=C(Cl)Cl)C1C(=O)OC(C#N)c1cccc(Oc2ccccc2)c1 (mixture of isomers) | 0.945 | 0.936
39 | COCC(=O)N(c1c(C)cccc1C)[C@@H](C)C(=O)OC | 0.997 | 0.999
40 | C#CCN1CC(=O)N(COC(=O)C2C(C=C(C)C)C2(C)C)C1=O (mixture of isomers) | 1.04 | 0.943
41 | N#Cc1cc(I)c(O)c(I)c1 | 0.993 | 0.898
42 | CC(C)C1(C)N=C(c2nc3ccccc3cc2C(=O)O)NC1=O (configuration not stated) | 1.03 | 0.935
43 | CCNc1nc(NC(C)C)nc(SC)n1 | 1.02 | 0.973
44 | CCOP(=O)(SC(C)CC)SC(C)CC (configuration not stated) | 1.01 | 1.01
45 | Cc1ccc(-c2c(Cl)nc(C#N)n2S(=O)(=O)N(C)C)cc1 | 0.995 | 0.956
46 | COP(=S)(OC)SCn1nnc2ccccc2c1=O | 1.09 | 0.969
47 | CCNc1nc(NC(C)C)[nH]c(=O)n1 | 1.04 | 1.02
48 | CCNc1nc(Cl)nc(NCC)n1 | 0.968 | 1.03

Row | SMILES | growth AUC [1] | growth AUC [2]
49 | CC1(C)CCC(Cc2ccc(Cl)cc2)C1(O)Cn1cncn1 (configuration not stated) | 0.943 | 1
50 | O=C(O)C(F)(F)C(F)(F)C(F)(F)C(F)(F)C(F)(F)C(F)(F)C(F)(F)F | 1 | 1.01
51 | O=C(Cc1ccccc1)N/C(=N\OCC1CC1)c1c(C(F)(F)F)ccc(F)c1F | 0.976 | 0.968
52 | CCC(=O)Nc1ccc(Cl)c(Cl)c1 | 0.917 | 0.973
53 | COP(=S)(OC)SCN1C(=O)c2ccccc2C1=O | 0.901 | 0.979
54 | O=C(NCCc1ncc(C(F)(F)F)cc1Cl)c1ccccc1C(F)(F)F | 0.987 | 1.01
55 | CCOP(=O)(NC(C)C)Oc1ccc(S(C)(=O)=O)c(C)c1 (configuration not stated) | 1.09 | 0.999
56 | ClCC1C(CCl)C2(Cl)C(Cl)=C(Cl)C1(Cl)C2(Cl)Cl (configuration not stated) | 0.996 | 0.981
57 | CC(Cc1ccc(C(C)(C)C)cc1)CN1C[C@@H](C)O[C@@H](C)C1 (some centres not stated) | 1.06 | 0.999
58 | Clc1ccccc1-c1nnc(-c2ccccc2Cl)nn1 | 1.1 | 0.984
59 | CCOP(=O)(OCC)O/C(=C\Cl)c1ccc(Cl)cc1Cl | 1.06 | 0.982
60 | Oc1c(Br)cc(Br)cc1Br | 1.08 | 0.959
61 | O=c1oc2ccccc2c(O)c1C1CC(c2ccc(OCc3ccc(C(F)(F)F)cc3)cc2)Cc2ccccc21 (mixture of isomers) | 0.411 (active) | 0.212 (active)
62 | CC(C)OP(=O)(OC(C)C)SCc1ccccc1 | 0.951 | 1
63 | CCOC(=O)Nc1cccc(OC(=O)Nc2ccccc2)c1 | 1.01 | 1.02
64 | COS(=O)(=O)[O-].Cn1c(-c2ccccc2)cc(-c2ccccc2)[n+]1C | 0.948 | 0.97
65 | Cc1nc(N(C)C=O)nc(OC(=O)N(C)C)c1C | 0.964 | 0.999
66 | O=c1oc2ccccc2c(O)c1C1CCCc2ccccc21 (configuration not stated) | 1 | 1.01
67 | N#Cc1nn(-c2c(Cl)cc(C(F)(F)F)cc2Cl)c(N)c1S(=O)(=O)C(F)(F)F | 0.965 | 0.548 (active)
68 | Cc1ccccc1CO[C@@H]1C[C@@]2(C(C)C)CC[C@]1(C)O2 (mixture of isomers) | 0.978 | 0.97
69 | CN(C)C(=O)C(c1ccccc1)c1ccccc1 | 0.964 | 0.995
70 | Oc1ccc(C(c2ccc(O)cc2)(C(F)(F)F)C(F)(F)F)cc1 | 0.661 (active) | 0.85
71 | CC(C)c1ccc(NC(=O)N(C)C)cc1 | 0.95 | 0.956
